Test results published in PubChem BioAssay.
Activity calls are given as the source filed them.

Tests used:
Albumin (Bos taurus) = Albumin (Bos taurus) (UniProt P02769); experiment: compounds binding labelled BSA control protein – biochemical, small-molecule microarray, Alexa647 label, 635/667 nm fluorescence, artefact control for SMM control protein annotation, profiling panel (AID 1118); conditions: BSA-A647 binding, fluorescence 635 nm, higher = more signal;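 note: score merges 667 nm emission intensity and signal-to-noise per printed compound spot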
[1] = probe aXIP binding to arrayed compounds – biochemical, NeuroSMM set, 635/667 nm fluorescence, primary screen (AID 1119); conditions: small-molecule microarray, higher = more signal, called active from +8 up or from −8 down;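 note: probe is the protein aXip251-270 applied at 1 µg/mL to compound-printed slides; binding of probe to printed compounds measured as 667 nm fluorescence plus signal to noise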
[2] = probe aNOTCH3 binding on compound microarray – biochemical, small-molecule microarray, 635/667 nm fluorescence, primary screen (AID 1120); conditions: higher = more signal;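 note: probe is a biotin-tagged antibody raised against NOTCH3 rather than NOTCH3 protein; score merges spot fluorescence near 667 nm with spot signal to noise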
[3] = probe aNOTCH2 binding on compound microarray – biochemical, small-molecule microarray, 635/667 nm fluorescence, primary screen (AID 1121); conditions: higher = more signal;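 note: score merges feature fluorescence read at 667 nm with its signal to noise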
[4] = biological target: Carbonic anhydrase 2 (Homo sapiens) (UniProt P00918); experiment: compounds binding carbonic anhydrase 2 – biochemical, small-molecule microarray, Alexa647-labelled CAII, profiling panel (AID 1122); conditions: CAII-A647 binding fluorescence, higher = more signal
[5] = COS7 lysate on small-molecule microarray, probe aHis, 635 nm (AID 1123); conditions: COS7 cell lysate, fluorescence, higher = more signal;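 note: z-score combines 667nm fluorescence intensity with signal-to-noise per printed compound spot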
[6] = probe aLAP1 signal on lysate-treated microarray – cell lysate, small-molecule microarray, COS7 lysate, primary screen (AID 1124); conditions: probe aLAP1, fluorescence, higher = more signal;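 note: lysate comes from COS7 cells expressing LAP1 and is applied at 0.3 µg/mL; score merges spot fluorescence near 667 nm with signal-to-noise over triplicate slides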
Sam68 (KHDRBS1) = experiment: compounds binding KHDRBS1 protein – biochemical, small-molecule microarray, 635 nm fluorescence, primary screen (AID 1125); conditions: higher = more signal;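 note: score merges 667 nm channel intensity with signal to noise over triplicate slides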
[7] = system: Chordin-like protein 2 (CHRDL2); experiment: compounds binding chordin-like 2 – biochemical, small-molecule microarray, 635 nm fluorescence, primary screen (AID 1126); conditions: fluorescence 635 nm, higher = more signal;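 note: printed compound slides probed with Chrdl2 protein at 4 µg/mL for 1 h at 4 C; score merges 667 nm emission intensity with signal to noise over three replicate slides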
[8] = biological target: Concanavalin-A (Canavalia ensiformis) (UniProt P02866); experiment: compounds binding concanavalin A lectin – biochemical, small-molecule microarray, Alexa647 label, 635 nm, artefact control for SMM control protein annotation, primary screen (AID 1127); conditions: ConA-A647 binding fluorescence, higher = more signal;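 note: z combines 667 nm emission intensity with signal-to-noise across three replicate slides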
Concanavalin-A (Canavalia ensiformis), sequence (P02866 whole entry, looked up): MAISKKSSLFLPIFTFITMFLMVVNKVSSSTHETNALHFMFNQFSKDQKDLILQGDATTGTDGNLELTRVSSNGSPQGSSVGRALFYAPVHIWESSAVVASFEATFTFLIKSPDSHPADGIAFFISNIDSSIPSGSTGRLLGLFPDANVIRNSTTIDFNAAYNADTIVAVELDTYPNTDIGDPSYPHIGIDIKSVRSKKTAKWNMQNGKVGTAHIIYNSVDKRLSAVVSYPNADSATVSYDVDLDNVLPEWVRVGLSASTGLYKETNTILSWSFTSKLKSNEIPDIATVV

Albumin (Bos taurus), sequence (P02769 whole entry, looked up): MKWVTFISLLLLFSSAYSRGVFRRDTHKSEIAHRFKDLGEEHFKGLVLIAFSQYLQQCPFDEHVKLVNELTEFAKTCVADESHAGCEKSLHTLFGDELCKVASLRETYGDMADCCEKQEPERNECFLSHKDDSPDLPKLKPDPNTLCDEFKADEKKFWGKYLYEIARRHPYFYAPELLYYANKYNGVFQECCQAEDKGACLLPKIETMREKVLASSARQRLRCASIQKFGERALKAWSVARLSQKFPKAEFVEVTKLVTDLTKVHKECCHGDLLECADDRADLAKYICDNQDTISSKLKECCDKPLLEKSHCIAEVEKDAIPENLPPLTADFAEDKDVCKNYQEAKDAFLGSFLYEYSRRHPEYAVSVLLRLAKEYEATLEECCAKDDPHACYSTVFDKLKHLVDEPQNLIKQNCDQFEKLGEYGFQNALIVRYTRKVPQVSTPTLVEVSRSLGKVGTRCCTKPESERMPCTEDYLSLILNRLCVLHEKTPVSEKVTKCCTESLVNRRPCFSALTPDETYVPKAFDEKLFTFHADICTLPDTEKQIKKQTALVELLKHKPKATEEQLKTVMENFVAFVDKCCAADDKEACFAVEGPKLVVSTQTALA

| Structure (SMILES) | composite z-score (Albumin (Bos taurus)) | composite Z-score [1] | composite z-score [2] | composite z-score [3] | composite z-score [4] | composite z-score [5] | composite z-score [6] | composite z-score (Sam68 (KHDRBS1)) | composite z-score [7] | composite z-score [8] |
| --- | --- | --- | --- | --- | --- | --- | --- | --- | --- | --- |
| CC(C)NC(=O)[C@@]1(Cc2ccccc2I)c2ccccc2C(=O)N(C2CCCCC2)[C@H]1c1ccc(CO)cc1 | 0.965 | 0.256 (inactive) | 0.233 | 0.076 | 0.312 | 2.55 | 0.429 | 1.31 | 0.127 | 1.1 |
| COc1ccc([Si](C)(C)[C@H]2[C@H](CC(=O)N(CCO)Cc3ccccc3)O[C@@]3(C(=O)N(C)c4ccccc43)[C@@H]2C)cc1 | 0.748 | -0.0798 (inactive) | 0.0833 | -0.155 | 0.384 | 0.136 | 0.177 | 1.05 | 1.21 | 0.664 |
| COCCCNC(=O)[C@@]1(Sc2ccc(C)cc2)CC(=O)N(Cc2cc(C(F)(F)F)cc(C(F)(F)F)c2)[C@@H]1c1ccc(CO)cc1I | -0.306 | 0.297 (inactive) | -0.227 | -0.133 | 0.85 | 0.57 | -0.874 | -0.955 | -1.19 | -0.82 |
| O=[N+]([O-])c1ccc(C[n+]2ccc3ccc(O)cc3c2)o1 | 0.895 | 0.14 (inactive) | 0.0736 | -0.0746 | 0.64 | 0.466 | 0.98 | 0.534 | 0.0197 | 1.11 |
| C=CCOC(=O)[C@@H]1[C@H]2C(=O)O[C@H](c3ccccc3)[C@H](c3ccccc3)N2[C@H](c2ccc(OCCOC(=O)[C@H]3C[C@H]4C(=O)N5CCC[C@H]5C(=O)N4[C@H]3c3ccc(O)cc3)cc2)[C@@]12C(=O)Nc1ccccc12 | -0.876 | 0.223 (inactive) | -0.125 | -0.185 | 0.252 | 1.12 | 0.333 | 1.27 | 0.95 | 1.19 |
| C=C(CCCC)C(=O)CC[C@@H](OC(=O)c1cccnc1)c1cccc(OCCO)c1 | -1.06 | -0.123 (inactive) | 0.0351 | -0.148 | 0.15 | 0.0383 | 0.0475 | 0.789 | 0.207 | -0.158 |
| CO[C@@H]1COC(=O)[C@@H]2CCCN2C(=O)CC=C[C@@H](C)[C@H](OC)COC(=O)[C@@H]2CCCN2C(=O)CC=C[C@H]1C | -1.36 | -0.286 (inactive) | -0.0699 | -0.141 | -0.439 | -0.422 | 0.169 | -0.149 | 1.36 | -0.512 |
| C[C@@H]1CC[C@H]2C(=O)N3[C@@H](CC[C@@H](C)[C@@H]3c3cccc(N4CCOCC4)c3)C(=O)N2[C@H]1c1cccc(Br)c1 | 0.718 | 0.307 (inactive) | -0.0259 | -0.0956 | 0.459 | 0.425 | 0.336 | 1.16 | 0.932 | 0.92 |
| C[C@H]1NC(=O)[C@@H](C)NC(=O)[C@@]23C(=O)N[C@@H](Cc4ccccc4)C2[C@H](C)[C@@]2(C)O[C@H]2C3/C=C/C/C=C\CNC1=O (stereo not given in full) | -0.631 | 0.0894 (inactive) | -0.195 | -0.126 | 0.502 | -0.482 | -0.599 | -0.344 | 0.274 | -0.888 |
| C=CC[C@@]1(C(=O)N2CCOCC2)N=C(c2ccc(OCCCO)cc2)O[C@@H]1c1ccccc1 | 0.18 | 0.0379 (inactive) | -0.223 | -0.327 | 0.716 | 2.17 | -0.108 | -0.157 | -0.796 | -0.226 |
| O=C(CS)NCCCCCNC(=O)[C@H]1C[C@H]2C(=O)N3CCC[C@H]3C(=O)N2[C@H]1c1ccc(O)cc1 | -1.54 | -0.17 (inactive) | -0.229 | -0.0304 | 0.729 | 0.0961 | 1.23 | -0.305 | 0.641 | -0.736 |
| CCOC(=O)C[C@H]1[C@H](OC(=O)Cc2ccc3c(c2)OCO3)[C@@H](NC(=O)CC(C)C)c2cc(OCCCO)ccc2N1C(=O)c1ccccc1 | 0.842 | 0.312 (inactive) | -0.0682 | 0.0972 | 0.186 | 0.41 | -0.0777 | 0.562 | 0.133 | -1.14 |
| CCCN1C(=O)[C@@]2(CCS(=O)(=O)c3ccccc3)N=C(c3ccc(OCCCO)cc3)O[C@H]2c2ccccc21 | -0.676 | -0.113 (inactive) | 0.0833 | -0.0956 | 0.294 | 2.41 | 0.163 | 1.3 | 0.637 | 0.892 |
| CCOC(=O)C[C@H]1[C@H](OC(=O)c2cc3ccccc3oc2=O)[C@@H](NC(=O)c2ccc3ccccc3c2)c2cc(OCCCO)ccc2N1C(=O)c1ccc2ccccc2n1 | 0.668 | 0.575 (inactive) | 0.0842 | -0.122 | 0.426 | 0.193 | 0.155 | 0.325 | 0.731 | 0.536 |
